Compound activity deposited in PubChem by National Center for Advancing Translational Sciences (NCATS).
The list is not random: actives were taken first. Their share in the collection is about 7.9%.
HT1080NT lethal: kills 2HG-producing HT-1080-NT fibrosarcoma cells. HT-1080-NT fibrosarcoma viability, CellTiter-Glo ATP luminescence, 48 h. Potency, µM (highest dose often 46.1 µM), for inactives: top-dose activity, negative = less viability, usual class: cytotoxic. hit rate 1.6% among 360,000. AID 686970;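 note: NT is the 2HG producing partner of a matched IDH1 knockdown line; 0% = DMSO-treated cells and -100% = media-only wells without cells; nearly all actives have a fitted effect of over 55% in size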
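HT-1080-NT fibrosarcoma cells (2HG-overproducing), 750 cells/well in RPMI with 5% FBS, dosed after 2 h and incubated 48 h at 37C. CellTiter-Glo luminescence normalized to DMSO and no-cell wells; concentration-response curves fitted and classed.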
KB-3-1 tox: kills parental KB-3-1 adenocarcinoma cells; KB-3-1 viability, CellTiter-Glo ATP luminescence, 72 h; Potency, µM (top dose mostly 46.1 µM), most hits filed as cytotoxic; hit rate 1.4% among 400,000; note: % is set by controls: 0 for no effect and ±100 for the full control effect; nearly all actives have a fitted effect of over 60% in size
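KB-3-1 parental drug-naive adenocarcinoma cells in DMEM/10% FBS, incubated 72 h at 37 C with pin-transferred compounds across a concentration series. Viability by CellTiter-Glo luminescence; concentration-response curves fitted after normalization.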
SW480 rereplic: DNA re-replication induction in SW480 cells; Potency, µM (doses to about 46.1 µM), inactives show at the top dose re-replication activation, hits mostly activators; SW480 DNA re-replication, Hoechst DNA content imaging, 48 h; hit rate 1.8% among 340,000; note: % of control where 0% means no effect; nearly all actives have a fitted effect of over 55% in size
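Treated cells incubate 48 hr (37 C, 5% CO2), are stained 40 min with Hoechst, and nuclear fluorescence is enumerated; a rise in nuclei with high DNA signal marks re-replication.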
HT1080 IDH1KD tx: HT-1080 IDH1 knockdown cell toxicity (counter line). AID 686971. hit rate 2% among 360,000. Potency, µM (doses to about 46.1 µM), without a hit: top-dose activity, negative = toxicity, hits mostly cytotoxic. HT-1080 IDH1 knockdown viability, ATP luminescence, 48 h;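 note: 0% = DMSO wells and -100% = cell-free medium wells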
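Assay cells: HT-1080 with IDH1 knockdown, 750 per well, RPMI/5% FBS. Exposure: 48 h at 37 °C following 2 h pre-incubation. Read: CellTiter-Glo luminescence; fitted concentration-response, curve class assigned.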
KB-V1 MDR tox: KB-V1 MDR subline cytotoxicity | Potency, µM (top dose mostly 46.1 µM), usual class: cytotoxic | AID 1347076 | KB-V1 MDR cells viability, CellTiter-Glo, 72 h | hit rate 3.4% among 400,000; note: % is set by controls: 0 for no effect and ±100 for the full control effect; nearly all actives have a fitted effect of over 60% in size
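Readout: CellTiter-Glo luminescence, 10 min after addition. Cells: KB-V1 MDR subline, 72 h at 37 degrees C with compound. Analysis: corrected, normalized data fitted to concentration-effect curves.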
MCF10A rereplic: DNA re-replication induction in MCF 10a cells. Potency, µM (series often up to 46.1 µM), for inactives: at the top dose activity, positive = re-replication, hits mostly activators. hit rate 2.9% among 350,000. MCF 10A DNA re-replication, Hoechst nuclear intensity, 48 h; note: % of control where 0% means no effect; nearly all actives have a fitted effect of over 50% in size
The depositor's hits bear a star; i = inactive; u = inconclusive; x = no result shown; ! = not confirmed by another sample; [ ] = another dose, or the depositor's remark. Calls come from the whole dose curve; as a rule, active = well fitted curve in the direction sought with a large enough effect; inconclusive = small, poorly fitted or top-dose-only effect, or another doubt; inactive = no such curve, though single readings can be large; an effect the other way counts as inactive or inconclusive. Potency is the fitted concentration of half-maximal effect.

SMILES | HT1080NT lethal | KB-3-1 tox | SW480 rereplic | HT1080 IDH1KD tx | KB-V1 MDR tox | MCF10A rereplic
O=C(c1ccc(Cl)cc1)C1CCCN(Cc2cccc3cnccc23)C1 (centres undefined) | -3% | i | -4% | -7% | u | 13%
CCOC(=O)[C@]12Cc3cc(Cl)ccc3[C@H]1N(Cc1ccccc1)C(=O)c1cc(OC)ccc12 | 15µM* | 2.6µM* | x | 13µM* | 7.3µM* | x
Cc1cccc(N2C(=O)NC(=O)/C(=C\c3cc(C)n(-c4sc5c(c4C#N)CCCC5)c3C)C2=O)c1C | u | i | -29% | 16µM* | u | 21µM*
O=S1(=O)N(CCN2CC=C(c3c[nH]c4cc(F)ccc34)CC2)c2cccc3c2N1CCC3 | 13µM* | u | u | 16µM* | u | u
CNC(=S)NC1CC2CCCC(C1)N2CC(C)C (centres undefined) | 3% | i | 3% | 13% | i | 3%
O=C(NC(=O)c1c(F)cccc1F)Nc1cc(Cl)c(OC(F)(F)C(F)C(F)(F)F)cc1Cl (centres undefined) | x | x | 1% | x | x | 19%
CC1=CC(=C2C(=O)NC(=S)NC2=O)C=C(C(F)(F)F)N1Cc1ccccc1 | 1.8µM* | 2.6µM* | 3.7µM* | 1.6µM* | 12µM* | 3.3µM*
CC(C)(C)c1ccc(C(=O)NNC(=O)Cc2cccc3ccccc23)cc1 | -22% | i | 13% | u | i | u
O=C1C(=Cc2cn(-c3ccccc3)nc2-c2ccc(OCc3ccc(Cl)cc3)cc2)SC(=S)N1CCS(=O)(=O)O | u | 8.2µM* | x | -23% | u | x
CC1CCN(c2ccccc2NC(=O)c2cc3ccccc3o2)CC1 | -13% | i | 13% | -27% | i | u
CCC1(CC)C(=O)NC(=O)N(C)C1=O | x | x | -1% | x | x | 5%
S=c1[nH]nc(C2CC2)n1Cc1ccccc1 | 0% | i | -2% | 0% | i | -22%
c1ccc(/N=C2\N=C(Nc3ccccn3)c3ccccc32)nc1 | u | i | u | -9% | 2.9µM* | 23%
COc1ccc(CN2Cc3cnnn3-c3ccccc3C2C#N)cc1 (centres undefined) | 8.2µM* | i | u | 6.5µM* | u | 3.3µM*
CN1CCCC1c1cccnc1 (centres undefined) | 8% | i | -1% | 6% | i | -1%
c1ncn(C23CC4CC(CC(C4)C2)C3)n1 | 12% | i | -4% | 0% | i | u
Cc1sc(NC(=O)Cn2c(=O)oc3ccccc32)nc1-c1ccc(Cl)cc1 | u | u | -2% | u | i | u
Cc1cccc(N=Cc2c(O)n(-c3ccccc3C)c(=O)[nH]c2=O)c1 | 9% | i | -3% | 7% | i | u
COCCCn1c(N)c(C(=O)NCc2ccco2)c2nc3ccccc3nc21 | -1% | i | 18µM* | -9% | i | 16µM*
Nc1c(C(=O)NCCN2CCOCC2)c2nc3ccccc3nc2n1Cc1ccco1 | -4% | i | 8.2µM* | -12% | i | 6.5µM*
O=C1CCN(C(=O)CCCn2c(=O)oc3ccccc32)CC1 | 3% | i | -12% | 6% | i | 0%
COc1cc2c3c(c1OC)Oc1ccc(cc1)C[C@H]1c4c(cc(OC)c(OC)c4Oc4ccc(cc4)C[C@@H]3N(C)CC2)CCN1C | -17% | i | 2.6µM* | -25% | i | u
COc1cccc(C2SCC(=O)Nc3c2c(C)nn3-c2ccc(C)c(Cl)c2)c1OC (centres undefined) | x | i | x | x | i | x
COc1cc(C2c3cc4c(c(O)c3CC3COC(=O)C32)OCO4)cc(OC)c1O (centres undefined) | x | 0.016µM* | x | x | 0.18µM* | x
CCOP(=O)(OCC)c1nc(-c2cccc3ccccc23)oc1NCc1ccccc1 | 12% | i | u | 4% | 9.2µM* | u
SMILES | HT1080NT lethal | KB-3-1 tox | SW480 rereplic | HT1080 IDH1KD tx | KB-V1 MDR tox | MCF10A rereplic
O=C1NC(=O)N(c2ccccc2F)C(=O)/C1=C/c1cn(CC(=O)N2CCOCC2)c2ccccc12 | u | i | 6% | u | i | 21µM*
COc1ccc(-c2nc3ccc(C(=O)N4CCC5(CC4)OCCO5)cc3nc2-c2ccc(OC)cc2)cc1 | -11% | i | 23µM* | -1% | i | u
COc1cc(C2c3cc4c(cc3CC3COC(=O)C32)OCO4)cc(OC)c1O (centres undefined) | u | i | 0.16µM* | u | u | u
CCCCn1c(N)c(C(=O)NCCN2CCOCC2)c2nc3ccccc3nc21 | u | i | 18µM* | u | i | 21µM*
COC(=O)c1ccc(NC(=O)c2cccn(Cc3ccccc3C)c2=O)cc1 | x | i | x | x | u | x
CCOC(=O)C1(C)CCCN1C(=O)c1cccs1 (centres undefined) | u | i | x | 3% | i | x
c1ccc2c(CN3CCOCC3)c[nH]c2c1 | -4% | i | -33% | -8% | i | -3%
COC(=O)C1=C(c2ccc(OCc3ccccc3)cc2)C[C@@H]2CC[C@H]1N2C(=O)NCc1ccc(OC)c(OC)c1 | -29% | u | 19% | -9% | i | u
COC(=O)C1=C(c2ccc(F)cc2F)C[C@@H]2CC[C@H]1N2C(=O)N1CCC(O)(c2ccc(Cl)cc2)CC1 | -19% | u | -1% | -1% | i | 7.3µM*
CN(C)C(=S)SSC(=S)N(C)C | u | i | 1.3µM* | u | i | 21µM*!
Cc1ccc(-n2c(/C=C/c3cc(Br)cs3)nc3ccccc3c2=O)cc1 | x | i | x | x | i | x
Oc1ccccc1/C=N/[n+]1ccccc1 | 6% | i | -11% | -1% | i | -2%
CC1=NN(C)C(=O)C1Cc1c(F)cccc1Cl (centres undefined) | -13% | i | -54% | 0% | i | 4%
C=C1C(O)[C@@H]2O[C@]3(CC[C@H](/C=C/C(C)[C@@H]4CC(C)=CC5(O[C@H](C[C@@](C)(O)C(=O)O)CCC5O)O4)O3)CC[C@H]2O[C@@H]1C(O)CC(C)[C@H]1OC2(CCCCO2)CCC1C (some centres undefined) | u | u | -18% | 0.0082µM* | i | u
Cc1onc(-c2ccccc2)c1C(=O)N[C@@H]1C(=O)N2C1SC(C)(C)[C@@H]2C(=O)O (some centres undefined) | 8% | i | u | 7% | i | -1%
Cc1c2ccncc2c(C)c2c1[nH]c1ccccc12 | 10µM* | u | 7.3µM* | 3.7µM* | 9.2µM* | 5.8µM*
O=C(O)c1c[nH]c2ccc(S(=O)(=O)N(CCCl)CCCl)cc12 | 5% | i | -1% | 2% | i | 0%
